Data published in PubChem BioAssay (NCI).
About 83,000 compounds went through this panel and 20% of them were active in at least one assay; those are over-represented in the sample as a whole.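 Treatment: one concentration, 48 hours, 96-well format. Scoring: percent growth, with anything below 10 considered active.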 Unmarked numbers belong to inactive results. Activity calls are given as the source filed them.

Assays:
Experiment in all cases: NCI-60 one-dose screen, 48 h (100 = growth as untreated, 0 = no growth, -100 = all killed)
Conditions in all cases: 10 µM unless noted
SR leukemia = test system: SR leukemia
RPMI-8226 leukemia = test system: RPMI-8226 leukemia
OVCAR-8 ovarian = test system: OVCAR-8 ovarian
OVCAR-5 ovarian = test system: OVCAR-5 ovarian
OVCAR-4 ovarian = test system: OVCAR-4 ovarian
SK-OV-3 ovarian = test system: SK-OV-3 ovarian
IGROV1 ovarian = test system: IGROV1 ovarian
OVCAR-3 ovarian = test system: OVCAR-3 ovarian
HS 578T breast = test system: HS 578T breast
NCI/ADR-RES ovarian = test system: NCI/ADR-RES ovarian
T-47D breast = test system: T-47D breast
BT-549 breast = test system: BT-549 breast
MDA-MB-435 melanoma = test system: MDA-MB-435 melanoma
SW-620 colon = test system: SW-620 colon
MCF7 breast = test system: MCF7 breast
HCT-116 colon = test system: HCT-116 colon
HCC-2998 colon = test system: HCC-2998 colon
KM12 colon = test system: KM12 colon

SMILES	growth (SR leukemia)	growth (RPMI-8226 leukemia)	growth (OVCAR-8 ovarian)	growth (OVCAR-5 ovarian) [%]	growth (OVCAR-4 ovarian)	growth (SK-OV-3 ovarian) [%]	growth (IGROV1 ovarian)	growth (OVCAR-3 ovarian)	growth (HS 578T breast)	growth (NCI/ADR-RES ovarian)	growth (T-47D breast)	growth (BT-549 breast)	growth (MDA-MB-435 melanoma)	growth (SW-620 colon)	growth (MCF7 breast)	growth (HCT-116 colon)	growth (HCC-2998 colon)	growth (KM12 colon)
Oc1ccccc1/C=N/NC(=S)NC1CC2C=CC1C2 (centres undefined)	30.1%	63.5%	84.3%	109	78.1%	95.7	62.2%	67.4%	98.2%	0.723% (active)	79.9%	61%	11.9%	45.5%	80.7%	42.9%	66.5%	53%
CCN(CC)c1ccc(/C=C2\Oc3ccc(O)c(I)c3C2=O)cc1	2.38% (active)	32.3%	61.7%	95.1	81.5%	79.5	40.4%	19.1%	75.4%	37.9%	55.1%	54.4%	16.7%	43.2%	26.9%	33.9%	97.2%	43.3%
COc1cc(/C=N\NC(=O)CN2CCN(c3cc4c(cc3F)c(=O)c(C(=O)N/N=C/c3cc(OC)c(OC)c(OC)c3)cn4C3CC3)CC2)cc(OC)c1OC	2.97% (active)	0.709% (active)	22.4%	19.6	-17.7% (active)	19.2	-16.6% (active)	-75.2% (active)	-0.587% (active)	103%	-12.3% (active)	-17.7% (active)	-45.1% (active)	6.11% (active)	7.55% (active)	-32.5% (active)	-95.2% (active)	-61.7% (active)
CCN(CC)c1ccc2[nH]c3c(C(N)=O)cc(=O)c(=O)c=3oc2c1	5.09% (active)	-1.62% (active)	0.295% (active)	15.1	2.07% (active)	19.9	-44.4% (active)	-35.9% (active)	2.92% (active)	-0.316% (active)	-0.924% (active)	38.9%	-4.76% (active)	9.8% (active)	-31.5% (active)	-10.9% (active)	-5.4% (active)	9.09% (active)
C[n+]1c(/C=C/c2c(O)ccc3ccccc23)ccc2ccccc21	-36.2% (active)	3.79% (active)	21.3%	77.3	28.3%	50.6	45.2%	-20.5% (active)	55.7%	25.2%	26.6%	27.9%	25.6%	17%	15.9%	-13.9% (active)	59.8%	38.7%
O=[N+]([O-])c1ccc(-c2cn(-c3ccccc3)c(-c3ccccc3)n2)cc1	43.3%	-0.221% (active)	70.6%	95.4	84.2%	79.1	64.2%	97.4%	97.5%	85.3%	65.9%	96%	100%	95%	74.4%	87.1%	104%	94.4%
CCNc1nc(S(=O)(=O)CC)nc2ccccc12	84.5%	87.5%	99.8%	104	99.7%	96.6	104%	98%	93.6%	111%	92.4%	91.2%	81.9%	106%	95.8%	91.7%	115%	94.9%
N[C@@H]1CCN(C(=O)c2cc3cc(Cl)c(F)c(F)c3[nH]2)C1	88.3%	96%	96.3%	90.3	96.5%	89.3	80.7%	97.6%	87.5%	103%	82.2%	1.7% (active)	97.3%	96.6%	94.5%	92.8%	96.1%	98.8%
